Experiments:
Test in all cases: DAPPL (digital affinity profiling via proximity ligation, sequencing); 10 mM Tris-HCl pH 7.5, 50 mM NaCl, 1 mM DTT, 4% glycerol, room temperature, 30 min; GST-TFs on glutathione beads, 16-mer random dsDNA library, 0.1% formaldehyde crosslink after washing; high values mean tight binding
Details in all cases: protein: recombinant; tags: N-terminal GST; dsDNA, one strand shown
FLI1 = target: T1, FLI1 (Homo sapiens, UniProt Q01543 1-452)
T1 sequence: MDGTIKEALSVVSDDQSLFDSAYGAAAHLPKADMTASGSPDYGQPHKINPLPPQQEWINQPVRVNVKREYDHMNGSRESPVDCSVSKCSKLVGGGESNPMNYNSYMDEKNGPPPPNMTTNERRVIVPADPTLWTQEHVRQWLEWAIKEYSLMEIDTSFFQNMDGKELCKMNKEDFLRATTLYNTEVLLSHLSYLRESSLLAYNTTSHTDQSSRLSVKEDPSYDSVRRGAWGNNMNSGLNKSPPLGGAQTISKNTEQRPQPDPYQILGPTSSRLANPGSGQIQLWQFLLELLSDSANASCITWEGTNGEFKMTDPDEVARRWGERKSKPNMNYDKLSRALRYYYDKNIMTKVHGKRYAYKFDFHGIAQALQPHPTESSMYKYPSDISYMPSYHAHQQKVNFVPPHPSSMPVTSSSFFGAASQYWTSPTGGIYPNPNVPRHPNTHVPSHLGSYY
Summary of the method: (§1)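 Pools were built from human transcription factors expressed in yeast as GST fusions, captured on glutathione beads and DNA-barcoded, along with a tag-only sample. Incubation with 200 nmole of a 16-mer random double-stranded DNA library lasted 30 min at room temperature in Tris/NaCl/DTT/glycerol buffer, and was followed by washing, 0.1% formaldehyde crosslinking, proximity ligation, PCR amplification and Illumina NextSeq500 sequencing. Binding signal is the quotient of each hexamer's read frequency for a factor and its frequency for the tag-only sample.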

ELK1 = target: T2, ELK1 (Homo sapiens, UniProt P19419 1-428)
T2 sequence: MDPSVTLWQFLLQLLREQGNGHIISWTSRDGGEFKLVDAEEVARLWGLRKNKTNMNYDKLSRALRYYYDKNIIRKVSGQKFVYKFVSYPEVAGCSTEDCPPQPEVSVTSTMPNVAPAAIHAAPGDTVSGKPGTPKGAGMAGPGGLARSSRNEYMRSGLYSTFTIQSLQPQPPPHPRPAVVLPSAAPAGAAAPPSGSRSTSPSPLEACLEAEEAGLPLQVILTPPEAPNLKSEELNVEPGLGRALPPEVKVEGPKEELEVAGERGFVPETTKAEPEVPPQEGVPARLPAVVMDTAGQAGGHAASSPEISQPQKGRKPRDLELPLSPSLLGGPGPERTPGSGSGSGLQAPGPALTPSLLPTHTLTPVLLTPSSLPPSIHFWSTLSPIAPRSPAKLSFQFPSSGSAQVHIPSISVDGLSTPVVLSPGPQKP
Summary of the method: as §1

GABPA = target: T3, GABPA (Homo sapiens, UniProt Q06546 1-454)
T3 sequence: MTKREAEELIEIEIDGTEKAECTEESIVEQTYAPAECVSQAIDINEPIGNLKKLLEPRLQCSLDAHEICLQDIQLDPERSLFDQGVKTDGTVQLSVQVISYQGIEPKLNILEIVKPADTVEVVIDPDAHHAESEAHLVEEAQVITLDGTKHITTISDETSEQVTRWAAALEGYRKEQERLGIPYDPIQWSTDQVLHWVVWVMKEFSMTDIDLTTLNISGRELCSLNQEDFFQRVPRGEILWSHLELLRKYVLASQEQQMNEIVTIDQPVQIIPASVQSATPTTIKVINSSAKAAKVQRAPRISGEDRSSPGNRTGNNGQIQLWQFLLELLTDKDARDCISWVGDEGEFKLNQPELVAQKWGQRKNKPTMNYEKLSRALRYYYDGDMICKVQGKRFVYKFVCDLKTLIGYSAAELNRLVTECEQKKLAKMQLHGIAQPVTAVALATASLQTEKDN
Summary of the method: as §1

ERG = target: T4, ERG (Homo sapiens, UniProt P11308 1-479)
T4 sequence: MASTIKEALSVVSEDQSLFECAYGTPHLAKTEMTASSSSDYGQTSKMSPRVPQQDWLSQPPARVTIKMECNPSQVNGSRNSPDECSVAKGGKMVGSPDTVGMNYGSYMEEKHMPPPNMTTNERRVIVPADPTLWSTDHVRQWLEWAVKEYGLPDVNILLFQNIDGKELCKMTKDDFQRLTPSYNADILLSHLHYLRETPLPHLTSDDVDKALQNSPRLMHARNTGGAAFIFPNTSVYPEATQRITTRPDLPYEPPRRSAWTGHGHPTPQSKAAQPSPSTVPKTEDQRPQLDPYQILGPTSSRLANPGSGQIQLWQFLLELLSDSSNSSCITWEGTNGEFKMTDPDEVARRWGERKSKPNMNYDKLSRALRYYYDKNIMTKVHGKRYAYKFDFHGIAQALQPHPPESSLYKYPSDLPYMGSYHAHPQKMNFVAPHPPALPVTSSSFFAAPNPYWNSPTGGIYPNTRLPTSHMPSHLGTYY
Summary of the method: as §1

ELF1 = ELF1 (Homo sapiens, UniProt P32519 1-619)
ELF1, sequence (P32519 whole entry): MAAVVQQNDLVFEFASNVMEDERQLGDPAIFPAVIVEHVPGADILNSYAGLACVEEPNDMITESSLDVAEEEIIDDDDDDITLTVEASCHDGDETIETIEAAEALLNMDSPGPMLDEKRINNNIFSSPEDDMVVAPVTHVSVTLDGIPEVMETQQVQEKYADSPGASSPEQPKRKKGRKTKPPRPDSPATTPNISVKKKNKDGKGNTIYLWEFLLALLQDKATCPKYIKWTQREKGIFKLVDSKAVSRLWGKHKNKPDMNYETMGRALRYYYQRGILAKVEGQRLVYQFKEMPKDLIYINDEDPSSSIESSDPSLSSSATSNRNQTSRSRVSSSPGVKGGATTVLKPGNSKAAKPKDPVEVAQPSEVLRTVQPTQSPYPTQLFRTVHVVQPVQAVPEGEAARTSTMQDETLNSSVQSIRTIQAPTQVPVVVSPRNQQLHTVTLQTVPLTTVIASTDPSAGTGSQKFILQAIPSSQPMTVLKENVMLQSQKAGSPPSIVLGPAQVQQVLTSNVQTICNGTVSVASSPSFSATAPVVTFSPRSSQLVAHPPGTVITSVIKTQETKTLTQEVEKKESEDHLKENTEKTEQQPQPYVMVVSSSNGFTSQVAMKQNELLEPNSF
Summary of the method: as §1

SPI1 = SPI1 (Homo sapiens, UniProt P17947 1-270)
Summary of the method: as §1

SPIB = SPIB (Homo sapiens, UniProt Q01892 1-262)
SPIB, sequence (Q01892 whole entry): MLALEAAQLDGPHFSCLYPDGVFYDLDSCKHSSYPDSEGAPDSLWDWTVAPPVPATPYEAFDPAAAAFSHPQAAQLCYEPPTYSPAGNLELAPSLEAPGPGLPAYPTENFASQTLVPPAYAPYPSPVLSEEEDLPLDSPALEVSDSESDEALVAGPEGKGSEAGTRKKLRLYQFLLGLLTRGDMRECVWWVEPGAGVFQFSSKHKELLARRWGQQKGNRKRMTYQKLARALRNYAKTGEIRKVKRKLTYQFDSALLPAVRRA
Summary of the method: as §1

ETV5 = ETV5 (Homo sapiens, UniProt P41161 1-510)
ETV5, sequence (P41161 whole entry): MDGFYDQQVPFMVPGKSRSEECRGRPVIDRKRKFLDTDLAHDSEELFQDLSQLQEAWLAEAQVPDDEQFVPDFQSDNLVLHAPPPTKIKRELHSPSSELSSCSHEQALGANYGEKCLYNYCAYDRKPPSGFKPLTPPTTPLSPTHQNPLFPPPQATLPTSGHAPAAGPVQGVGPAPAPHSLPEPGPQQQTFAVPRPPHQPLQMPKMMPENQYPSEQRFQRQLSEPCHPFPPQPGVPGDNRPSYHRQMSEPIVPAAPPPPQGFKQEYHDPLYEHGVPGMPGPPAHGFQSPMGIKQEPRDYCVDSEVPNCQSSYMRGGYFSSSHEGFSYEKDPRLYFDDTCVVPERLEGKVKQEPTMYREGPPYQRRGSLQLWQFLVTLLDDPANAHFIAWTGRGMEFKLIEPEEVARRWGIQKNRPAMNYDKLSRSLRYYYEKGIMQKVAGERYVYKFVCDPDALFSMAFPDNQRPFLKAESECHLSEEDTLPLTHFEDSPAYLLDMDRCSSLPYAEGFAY
Summary of the method: as §1

ELF3 = target: T5, ELF3 (Homo sapiens, UniProt P78545 1-371)
T5 sequence: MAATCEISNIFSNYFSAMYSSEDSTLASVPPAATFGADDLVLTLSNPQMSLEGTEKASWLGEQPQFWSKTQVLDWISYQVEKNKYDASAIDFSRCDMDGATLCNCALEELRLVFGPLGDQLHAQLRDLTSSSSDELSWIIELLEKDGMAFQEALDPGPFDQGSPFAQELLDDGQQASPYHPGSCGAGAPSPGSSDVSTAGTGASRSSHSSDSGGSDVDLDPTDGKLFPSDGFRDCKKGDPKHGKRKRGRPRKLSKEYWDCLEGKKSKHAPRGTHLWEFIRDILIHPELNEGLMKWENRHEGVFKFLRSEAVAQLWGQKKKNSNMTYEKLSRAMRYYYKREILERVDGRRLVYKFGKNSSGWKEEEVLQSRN
Summary of the method: as §1

ETV3L = target: T6, ETV3L (Homo sapiens, UniProt Q6ZN32 1-361)
T6 sequence: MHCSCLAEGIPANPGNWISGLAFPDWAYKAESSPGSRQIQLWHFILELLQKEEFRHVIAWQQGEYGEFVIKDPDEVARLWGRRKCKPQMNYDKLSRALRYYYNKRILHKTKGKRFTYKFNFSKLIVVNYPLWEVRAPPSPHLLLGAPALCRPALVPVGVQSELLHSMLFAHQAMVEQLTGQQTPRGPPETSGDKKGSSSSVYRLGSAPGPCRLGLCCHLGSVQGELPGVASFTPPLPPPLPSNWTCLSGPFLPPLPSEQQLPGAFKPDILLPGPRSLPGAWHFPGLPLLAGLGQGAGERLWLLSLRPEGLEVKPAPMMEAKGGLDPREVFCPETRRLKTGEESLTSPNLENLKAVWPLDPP
Summary of the method: as §1

ETS2 = target: T7, ETS2 (Homo sapiens, UniProt P15036 1-469)
T7 sequence: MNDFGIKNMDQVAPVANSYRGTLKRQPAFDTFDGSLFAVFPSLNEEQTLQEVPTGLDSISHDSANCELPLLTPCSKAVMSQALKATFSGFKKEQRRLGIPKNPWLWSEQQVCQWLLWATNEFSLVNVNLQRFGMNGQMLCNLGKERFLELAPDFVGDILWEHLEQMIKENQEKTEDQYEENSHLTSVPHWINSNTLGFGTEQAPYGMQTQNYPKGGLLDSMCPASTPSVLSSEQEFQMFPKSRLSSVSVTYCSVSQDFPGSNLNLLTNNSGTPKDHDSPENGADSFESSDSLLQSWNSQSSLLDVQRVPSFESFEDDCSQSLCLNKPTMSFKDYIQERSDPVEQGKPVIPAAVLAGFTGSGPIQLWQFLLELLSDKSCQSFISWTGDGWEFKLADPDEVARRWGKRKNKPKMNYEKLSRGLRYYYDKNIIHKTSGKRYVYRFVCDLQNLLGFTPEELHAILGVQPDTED
Summary of the method: as §1

ETV7 = target: T8, ETV7 (Homo sapiens, UniProt Q9Y603 1-341)
T8 sequence: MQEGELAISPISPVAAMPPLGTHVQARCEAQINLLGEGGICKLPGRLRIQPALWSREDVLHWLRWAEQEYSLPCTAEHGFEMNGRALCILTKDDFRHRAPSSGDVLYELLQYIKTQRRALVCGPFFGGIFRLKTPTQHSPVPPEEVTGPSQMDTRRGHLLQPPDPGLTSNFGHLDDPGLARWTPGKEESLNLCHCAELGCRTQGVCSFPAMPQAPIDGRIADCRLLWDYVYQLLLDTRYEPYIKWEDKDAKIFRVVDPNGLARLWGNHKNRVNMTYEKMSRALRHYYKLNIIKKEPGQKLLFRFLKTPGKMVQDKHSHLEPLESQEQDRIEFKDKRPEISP
Summary of the method: as §1

ETV3 = target: T9, ETV3 (Homo sapiens, UniProt P41162-2 1-143)
T9 sequence: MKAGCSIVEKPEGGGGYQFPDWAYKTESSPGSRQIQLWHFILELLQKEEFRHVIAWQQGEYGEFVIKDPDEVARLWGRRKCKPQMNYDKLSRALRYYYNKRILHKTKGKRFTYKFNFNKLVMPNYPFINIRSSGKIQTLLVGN
Summary of the method: as §1

ETV6 = ETV6 (Homo sapiens, UniProt P41212 1-452)
ETV6, sequence (P41212 whole entry): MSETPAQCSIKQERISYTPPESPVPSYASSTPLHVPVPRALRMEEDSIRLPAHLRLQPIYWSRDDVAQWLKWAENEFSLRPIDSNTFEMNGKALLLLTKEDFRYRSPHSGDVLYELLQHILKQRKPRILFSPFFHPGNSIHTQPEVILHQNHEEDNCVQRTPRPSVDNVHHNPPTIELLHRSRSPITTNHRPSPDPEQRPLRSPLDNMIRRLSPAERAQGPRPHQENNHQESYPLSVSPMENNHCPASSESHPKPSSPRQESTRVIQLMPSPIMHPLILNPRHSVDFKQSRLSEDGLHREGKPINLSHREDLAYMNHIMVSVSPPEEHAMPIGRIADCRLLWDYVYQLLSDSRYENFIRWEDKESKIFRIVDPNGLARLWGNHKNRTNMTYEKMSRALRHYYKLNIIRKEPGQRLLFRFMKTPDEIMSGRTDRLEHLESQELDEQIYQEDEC
Summary of the method: as §1

Sequence: ATGGCG
- binding signal (FLI1): 1 fold enrichment (6-mer frequency, TF over GST control)
- binding signal (ELK1): 1.05 fold enrichment (6-mer frequency, TF over GST control)
- binding signal (GABPA): 1.04 fold enrichment (6-mer frequency, TF over GST control)
- binding signal (ERG): 1.02 fold enrichment (6-mer frequency, TF over GST control)
- binding signal (ELF1): 1.06 fold enrichment (6-mer frequency, TF over GST control)
- binding signal (SPI1): 1.03 fold enrichment (6-mer frequency, TF over GST control)
- binding signal (SPIB): 1.01 fold enrichment (6-mer frequency, TF over GST control)
- binding signal (ETV5): 1.02 fold enrichment (6-mer frequency, TF over GST control)
- binding signal (ELF3): 1.03 fold enrichment (6-mer frequency, TF over GST control)
- binding signal (ETV3L): 1.03 fold enrichment (6-mer frequency, TF over GST control)
- binding signal (ETS2): 1.11 fold enrichment (6-mer frequency, TF over GST control)
- binding signal (ETV7): 1.01 fold enrichment (6-mer frequency, TF over GST control)
- binding signal (ETV3): 1.09 fold enrichment (6-mer frequency, TF over GST control)
- binding signal (ETV6): 1.05 fold enrichment (6-mer frequency, TF over GST control)
